Drawing on publication PMC7819943, “Rice protein-binding microarrays: a tool to detect cis-acting elements near promoter regions in rice”, this text covers binding signal for 54 sequences.

Over roughly 68,000 sequences, “fluorescence intensity (a.u.)” has its median near 9,100; the highest 2% begin near 16,000. The list comes from a sample in which the highest values are over-represented; it also holds similar and randomly drawn sequences.

Chain of OsWRKY34 (Q0JBA9 entry or part of it): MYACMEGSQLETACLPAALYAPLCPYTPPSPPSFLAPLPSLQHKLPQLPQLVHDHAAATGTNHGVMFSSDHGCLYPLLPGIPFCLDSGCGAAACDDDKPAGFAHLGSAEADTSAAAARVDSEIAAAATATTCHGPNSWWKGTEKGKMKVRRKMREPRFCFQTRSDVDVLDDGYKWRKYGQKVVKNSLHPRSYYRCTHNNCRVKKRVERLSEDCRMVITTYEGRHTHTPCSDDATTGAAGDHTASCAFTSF

This experiment addresses OsWRKY34 (Oryza sativa, UniProt Q0JBA9 1-250). The experiment in a line: protein-binding microarray (RPBM); PBS, 2% BSA, 51.3 ng/ul salmon testes DNA, 50 uM zinc acetate, 200 nM TF, 25 C, 1 h; high values mean tight binding. Particulars: protein: recombinant; tags: N-terminal polyhistidine and DsRed monomer fusion (pET32a); label: CyDye5-dUTP incorporated in the synthesized complementary strand; 3' TTTTT single-stranded linker to array surface; dsDNA, one strand shown. In a few lines:
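The binding signal for each feature is its fluorescence intensity in arbitrary units. An Axon 4000B scanner was used to read a custom Agilent array that had been made double-stranded with Cy5-dUTP primer extension, blocked with 2% BSA, incubated at 25 °C for 1 h with 200 nM protein in PBS, 2% BSA, salmon testes DNA and 50 µM zinc acetate, and washed. The protein was an N-terminal polyhistidine–DsRed transcription factor fusion from E. coli BL21-CodonPlus, purified on Ni–NTA.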
Regarding “ACTTCTTCTACGTGATTTCCTGATTCGCCTCATCCGCTTCCGGAGTCACCTAGTGCAG”, the binding signal was 9060 fluorescence intensity (a.u.). On to “GCGGTGGAGAGTGGTGGGAGGTTGGGGAGAAGGCGGCGGCCGGAGTCACCTAGTGCAG”, for which the binding signal is 14800 fluorescence intensity (a.u.). “ACGTGTCGTTGACTTTTTATCACACGTTTAGCCATTCGTCCGGAGTCACCTAGTGCAG”: the binding signal is 30200 fluorescence intensity (a.u.). In the case of “TTAACTTTTTAGTACGTGTTTGACCATTCGTATTATTCAACGGAGTCACCTAGTGCAG” it was 9020 fluorescence intensity (a.u.).

“TTGGCGAGCGAGCTGTGTGGTGGTGGTGGTGGGTGAGTGGCGGAGTCACCTAGTGCAG”: the binding signal is 13600 fluorescence intensity (a.u.). In the case of “ATTTGTCATTTTTTCTATGTGTATATGTTGTATTTTGAGCCGGAGTCACCTAGTGCAG” it was 8430 fluorescence intensity (a.u.); in that of “AACTAACTGGCACGCCCTCATATCACCAACCTTTGGACCTCGGAGTCACCTAGTGCAG”, 8560 fluorescence intensity (a.u.); in that of “GGCTATCGGTGGGTGGGTGGGGTGTACTACTCCCCTATAACGGAGTCACCTAGTGCAG”, 22200 fluorescence intensity (a.u.). In the case of “TCTTCATTTCCGTGTTCAGCAGCTTTGCAATAATTTCTATCGGAGTCACCTAGTGCAG”, the binding signal was 11900 fluorescence intensity (a.u.).

Consider “GGGGCGGAAACGGGCGAGGGAGGCGCGGGGAGGGTTTAAACGGAGTCACCTAGTGCAG”, for which the binding signal is 22600 fluorescence intensity (a.u.). In the case of “GGGAAAGTGGTTGGCGGATATTCTTGTTTTCTTTTTTTGTCGGAGTCACCTAGTGCAG” it was 12500 fluorescence intensity (a.u.). The figure for “GGTTGGGTGGAGGGTATTACAGTCTTTTTGCTTTTGTATTCGGAGTCACCTAGTGCAG” is 36600 fluorescence intensity (a.u.); for “TATTTCTATATGGACTTTGTTTTTTCTTTTTCTTCTTTTTCGGAGTCACCTAGTGCAG” it is 13100 fluorescence intensity (a.u.). In the case of “AATACCAAGTTTATTTCTCACCTGCATTTTAGATTCTCATCGGAGTCACCTAGTGCAG” it was 9050 fluorescence intensity (a.u.). Turning to “ACCAAACCCACGGCCTGGCCCACTGTCAGTACTAAGATAGCGGAGTCACCTAGTGCAG”, the binding signal is 9120 fluorescence intensity (a.u.).

On to “CTGCGGGAGGACGGGTCCGGGGCGGGGTCCGGGTCGGTGCCGGAGTCACCTAGTGCAG”, for which the binding signal is 9780 fluorescence intensity (a.u.). As for “GTTGTCTAGTGCTTGCTATTCTTCTACTAGTAGTATTATACGGAGTCACCTAGTGCAG”, the binding signal is 9570 fluorescence intensity (a.u.).

“TCTCGATCTCCCCGCCTATTTATGCTCGTCTCGTCACCCGCGGAGTCACCTAGTGCAG”: the binding signal was 8140 fluorescence intensity (a.u.). The figure for “AAACTGCACTACTTTATCTTGGTTGTCTTTAGCATAAGAACGGAGTCACCTAGTGCAG” is 12100 fluorescence intensity (a.u.). For the sequence “TGTTGACTTTTGGATACATGTTTGACAATTCGTCTTATTTCGGAGTCACCTAGTGCAG”, the binding signal is 14700 fluorescence intensity (a.u.).

As to “CCGTTGGCTTTTTTAAACATGTTTGACCGTTTATTTTATTCGGAGTCACCTAGTGCAG”, the binding signal is 14100 fluorescence intensity (a.u.). As to “TTGTGGCAATGGCGGCGGTGGCGGTGGCGGTTGGGGTGGCCGGAGTCACCTAGTGCAG”, the binding signal was 11500 fluorescence intensity (a.u.). In the case of “GCGCGCGCCGGCCTCCGTCTTCCTCCGCGGGTGCGCCACCCGGAGTCACCTAGTGCAG” it was 10400 fluorescence intensity (a.u.); in that of “TGGGAGGAGGGAGGGAGGAGGAGGGCGGAGATAGGTGGTGCGGAGTCACCTAGTGCAG”, 11400 fluorescence intensity (a.u.); in that of “TTTCTTTGTTGTCTCACTTTCCCTTTTTCCACTTCTTTTTCGGAGTCACCTAGTGCAG”, 11700 fluorescence intensity (a.u.).

In the case of “GTGGGTCCACTTGCTACACATACCACCCCACTTAAACTTTCGGAGTCACCTAGTGCAG”, the binding signal was 8640 fluorescence intensity (a.u.).

Turning to “AGCTTTCACCTCATTAAGACCGGTATCTGTTGAGACTTGACGGAGTCACCTAGTGCAG”, the binding signal is 8860 fluorescence intensity (a.u.).

As to “CGTTGACTTTTTCTTACATGTTTGACCATTCGTCTTATTTCGGAGTCACCTAGTGCAG”, the binding signal is 35300 fluorescence intensity (a.u.).

Take “TAACATTGATTGTTATGTCACTTGTCTGTGGATCAACTCTCGGAGTCACCTAGTGCAG”: the binding signal was 9060 fluorescence intensity (a.u.).

Take “ACCTCTGTTTTTAATAGATGACGTGTCGTTGACTTTTTATCGGAGTCACCTAGTGCAG”: the binding signal was 13300 fluorescence intensity (a.u.). In the case of “TAACACCGTTGACTTTTTAGCTCATGTTTGACCATTCGTCCGGAGTCACCTAGTGCAG” it was 27400 fluorescence intensity (a.u.). For the sequence “GTTTGACACCGTGGACTTTTTTAAATATGTTTGACCATTCCGGAGTCACCTAGTGCAG”, the binding signal is 11800 fluorescence intensity (a.u.). Regarding “TGTTTGACACCGTTGACTTTTTAGTCGTGTTTGACCATTCCGGAGTCACCTAGTGCAG”, the binding signal is 24400 fluorescence intensity (a.u.). In the case of “CATCGTTGAACTTTATCGTGCCCTTCACACCATTCCGTCGCGGAGTCACCTAGTGCAG” it was 8130 fluorescence intensity (a.u.); in that of “TATGGTATTTGGGTTAAAGAACGAAAATCGAACTCGCTGTCGGAGTCACCTAGTGCAG”, 8160 fluorescence intensity (a.u.); in that of “TATATTGTCTGTTTTCTCTTGAATCTTTCCTATCCAGTAGCGGAGTCACCTAGTGCAG”, 8490 fluorescence intensity (a.u.). For the sequence “ATATCTGTTTTTACGGTTCGAGGACGTTTTTATATCCGATCGGAGTCACCTAGTGCAG”, the binding signal is 8940 fluorescence intensity (a.u.). “GACACCGTTGACTTTTTAAGTACGTGTTTGACCATTCGTCCGGAGTCACCTAGTGCAG”: the binding signal is 43700 fluorescence intensity (a.u.).

“ATTTCTCTTGCCTATGTTTTCATTTTGCAATTATTTTTGTCGGAGTCACCTAGTGCAG”: the binding signal was 10500 fluorescence intensity (a.u.).

“TCCGTTTTGCCGTTGGGCTAGCTTAGCTTGTTTTTTTTTTCGGAGTCACCTAGTGCAG”: the binding signal is 12000 fluorescence intensity (a.u.). The figure for “CTGATTATACCATTGTTTTCGTTGCAACTAAATCTTGATACGGAGTCACCTAGTGCAG” is 9280 fluorescence intensity (a.u.); for “GAGCTTGGGGTTGTGTATGGTGGTGGTGGTGTGGTAGCTACGGAGTCACCTAGTGCAG” it is 33200 fluorescence intensity (a.u.); for “GTTGCGGGGTGGGTGGTGGCGTTGCGGGAGGAGGAGGGAGCGGAGTCACCTAGTGCAG” it is 23100 fluorescence intensity (a.u.). “GCTCTCATGGCCTCACACACCGCGCCATTGCCATCGTTTCCGGAGTCACCTAGTGCAG”: the binding signal was 17000 fluorescence intensity (a.u.). The figure for “GTGGTGGCGGTGGAGGTGGAGGTGGAGGCGCCGTGGTGCGCGGAGTCACCTAGTGCAG” is 12600 fluorescence intensity (a.u.). In the case of “ATTTTTACCCTTCTCCTGTGTTTTTGTTGCTGTGATTCAACGGAGTCACCTAGTGCAG” it was 8570 fluorescence intensity (a.u.); in that of “TTGGGGTTGGACCGGTTTTCATCTGTTCTTGTCCTGAGAGCGGAGTCACCTAGTGCAG”, 10800 fluorescence intensity (a.u.). The figure for “CTTTCTTTTTCCTTCTCTCTCTCTTTTCTTTCTTTTCTTTCGGAGTCACCTAGTGCAG” is 13600 fluorescence intensity (a.u.); for “CATTATTAAAATATATATGTGTTACATTCGGTATTATATTCGGAGTCACCTAGTGCAG” it is 8650 fluorescence intensity (a.u.). As to “CCGCCGCCCACCTCATGCCTTGCGCGGTGCCCGTGAGAGACGGAGTCACCTAGTGCAG”, the binding signal is 8250 fluorescence intensity (a.u.). Turning to “GGACGGCGGCGAGCGGCGAGGAGGAGGCGGGGAGGTGGGACGGAGTCACCTAGTGCAG”, the binding signal is 9580 fluorescence intensity (a.u.). The figure for “GGATCTCGTTTGTCTGGTTTTCGTAAGTTGAGGGACGGGTCGGAGTCACCTAGTGCAG” is 8380 fluorescence intensity (a.u.); for “CTCTCCTCTCCTCGCTTCTTCGTCTCGCTTGCTCGCTCGCCGGAGTCACCTAGTGCAG” it is 8550 fluorescence intensity (a.u.); for “CGTGAGGAATGGGATTTTTATTTTGCTGGTTACTGTTTGACGGAGTCACCTAGTGCAG” it is 10000 fluorescence intensity (a.u.).
